Experimental data as given in ChEMBL document CHEMBL4513146, “CO-ADD screening of Karazin Kharkiv National University (Ukraine) compounds”.
Entries with a potency or affinity are not part of this list.

How the values were obtained:
Staphylococcus aureus = details: Concentration 32 ug.mL-1;; ASSAY_TEST Inhibition of Bacterial Growth; detection method Absorption (OD600); MEDIA CAMHB; plate type 384well; NBS; CORNING #3640; time 18 hr
Escherichia coli = details: Concentration 32 ug.mL-1;; ASSAY_TEST Inhibition of Bacterial Growth; detection method Absorption (OD600); MEDIA CAMHB; plate type 384well; NBS; CORNING #3640; time 18 hr

SMILES | Inhibition (Staphylococcus aureus) [%] | Inhibition (Escherichia coli) [%]
COc1ccc(Cn2nc3ccc(-c4ccccc4)nn3c2=O)cc1F | 20.86 | 2.33
CCOc1ccc(-n2ccn3c(SCC(=O)Nc4ccccc4C(F)(F)F)nnc3c2=O)cc1 | 16.73 | 2.18
Cc1ccc(Cl)cc1NC(=O)Cn1nc2c3c4c(sc3ncn2c1=O)CCCCC4 | 5.6 | -1.7
COc1ccc(Cl)cc1NC(=O)CSc1nnc2c(=O)n(-c3ccccc3)ccn12 | 7.26 | -0.85
O=c1n(Cc2c(F)cccc2Cl)nc2ccc(-c3ccccc3)nn12 | 7.33 | 0.7
O=S(=O)(c1ccc2nncn2c1)N(Cc1cc(F)cc(F)c1)c1cccc(F)c1 | 5.24 | -5.68
COc1ccccc1N1CCN(C(=O)CSc2nc3ccccc3n3cnnc23)CC1 | 11.06 | 4.69
Cc1ccc(NC(=O)Cn2nc3ccc(SC4CCCCC4)nn3c2=O)cc1C | -6.2 | -13.15
O=C(Cn1nc2c3c4c(sc3ncn2c1=O)CCCC4)NCc1ccccc1Cl | -19.92 | 0.09
COc1ccc(-c2nc(CSc3nc4ccccc4n4c(C(C)C)nnc34)c(C)o2)cc1OC | -10.5 | 0.54
Cc1nnc2c(=O)n(CC(=O)Nc3cccc(Br)c3)c3ccccc3n12 | 15.88 | -0.63
Cc1c(Cl)cccc1-n1ccn2c(=O)n(Cc3ccc(Cl)cc3)nc2c1=O | 9.17 | -7.56
Cc1ccc(-n2ccn3c(SCC(=O)Nc4ccc5c(c4)OCCO5)nnc3c2=O)cc1C | 6.11 | -5.98
Cc1ccc(N(Cc2cc(F)cc(F)c2)S(=O)(=O)c2cccn3c(C)nnc23)cc1 | 11.96 | -4.21
CC(C)c1nnc2c(=O)n(CC(=O)Nc3ccc(F)cc3)c3ccccc3n12 | 20.52 | 5.44
CCCCOc1ccc(-c2cc3c4nnc(SCC(=O)Nc5cccc(C)c5C)n4ccn3n2)cc1 | -5.45 | -19.34
